# Screening results from PubChem BioAssay.
# Rows were chosen to be rich in hits. Some 3.6% of all compounds tested hit in one or more screens of this group.
# FUS yeast rescue: suppressors of FUS proteinopathy in yeast; S. cerevisiae FUS-expressing, growth rescue, OD600, 24 h; Potency, µM (top dose mostly 76.6 µM), usual class: activators; 390,000 compounds, 0.24% hits; AID 1347120;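 further: plate controls were DMSO vehicle for no effect and reference control for full effect; nearly all actives have a fitted effect of over 55% in size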
#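 Toxicity suppression screen in FUS-yeast. Cells induced with 2% galactose, starting OD 0.005, treated 24hr at 30C with compounds at multiple final concentrations; growth by OD600.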
# Mm-Cpn inhibitor: inhibitors of Methanococcus maripaludis chaperonin TRiC (MmCpn); purified Mm-Cpn ATPase, ADP Transcreener TR-FRET; Potency, µM (titrated, usually from 76.9 µM), for the others: at the highest dose activity, negative = inhibition, most hits filed as inhibitors; 330,000 compounds, 0.031% hits; AID 504842; further: on the % scale 0 is the no-effect control and ±100 the full control effect; nearly all actives have a fitted effect of over 80% in size
#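 ATP (10 uM final) was added to archaeal chaperonin (25 nM final) after 10 min exposure to test compound at 37°C; after 30 min further incubation, ADP was detected by competitive TR-FRET.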
# ClpP mod: qHTS Assay for Activators of ClpP. ATP-dependent Clp protease proteolytic subunit (Bacillus subtilis (strain 168)), P80244. purified B. subtilis ClpP, FRET peptide cleavage, 20 min. Potency, µM (doses to about 57.5 µM), for inactives: at the top dose activity change, negative = active. 340,000 compounds, 1.9% hits; active means well fitted falling curve with a large enough effect; inconclusive means small, poorly fitted or top-dose-only effect; inactive means no such curve, though single readings can be large or run the other way; further: the source files actives as falling curves though it sought activators and does not explain the sign; nearly all actives have a fitted effect of over 65% in size
# Target sequence (P80244 whole entry, looked up): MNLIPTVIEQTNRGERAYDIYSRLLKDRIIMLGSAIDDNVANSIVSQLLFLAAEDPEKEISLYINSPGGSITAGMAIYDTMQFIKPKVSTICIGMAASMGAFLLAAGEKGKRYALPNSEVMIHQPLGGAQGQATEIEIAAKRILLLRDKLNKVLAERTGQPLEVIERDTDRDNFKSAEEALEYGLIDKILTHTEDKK
#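 Buffer: 100 mM Tris/HCl pH8, 100 mM KCl, 0.05% low protease BSA, 2.5% glycerol, 0.01% Tween-20. ClpP 10 microg/mL final; 20 min RT; delta FRET normalized to ADEP and DMSO controls.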
# TDP43 rescue: inhibitors of TDP-43 toxicity in yeast. Potency, µM (highest dose often 46.1 µM), inactives show at the top dose growth rescue (activation), usual class: activators. 410,000 compounds, 1.8% hits. AID 652104. TDP-43 expressing yeast growth rescue, BacTiter-Glo, 24 h; further: % of control where 0% means no effect; nearly all actives have a fitted effect of over 50% in size
#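 Readout is BacTiter-Glo luminescence of cell growth, so inhibitors register as activators. TDP-43-expressing yeast at OD600=0.02 in galactose medium, after raffinose pregrowth to mid-log, were incubated with compound for 24 hr at 30 deg C.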
# aSyn yeast inh: rescues yeast growth from alpha-synuclein toxicity; Yeast expressing alpha-synuclein, growth rescue, BacTiter-Glo, 24 h; Potency, µM (titrated, usually from 46.1 µM), inactives show at the highest dose growth rescue (activation), most hits filed as activators; 370,000 compounds, 0.14% hits; further: % of control where 0% means no effect; nearly all actives have a fitted effect of over 65% in size
#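 Galactose-induced alpha-syn yeast (OD600=0.02, raffinose-pregrown) + pinned cpd, 24 hr, 30 deg C; growth by BacTiter-Glo luminescence. Growth restoration scores as activation.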
# Abeta yeast res: A-beta toxicity reversal in yeast; AID 1347071; Potency, µM (titrated, usually from 46.1 µM), usual class: activators; yeast expressing A-beta42, growth rescue, OD600, 48 h; response scale: 0% DMSO, 100% iron-clioquinol control; 410,000 compounds, 0.063% hits; further: nearly all actives have a fitted effect of over 55% in size
#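 Growth rescue measured by 600 nm absorbance after 48 h yeast culture at 30 C with compound. Values normalized between DMSO and an equimolar ferric chloride plus clioquinol control.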
# Active calls of the source: *; i = inactive; ? = inconclusive; nt = not tested or not shown; [ ] = dose if it differs, or a comment. Unless noted, the call rests on the fitted dose curve; in most records, active means well fitted curve in the direction sought with a large enough effect; inconclusive means small, poorly fitted or top-dose-only effect, or another doubt; inactive means no such curve, though single readings can be large; an effect the other way counts as inactive or inconclusive. Potency means the concentration at half of the fitted maximal effect.
SMILES,FUS yeast rescue,Mm-Cpn inhibitor,ClpP mod,TDP43 rescue,aSyn yeast inh,Abeta yeast res
COc1ccc(-c2nc(CSc3nc4ncccc4[nH]3)c(C)o2)cc1OC,i,nt,-12%,25%,nt,i
COc1ccc(C(C)NC(=S)NCc2ccc(F)cc2)cc1 (stereo not given),i,-2%,-1%,?,0%,11µM*
Cc1ccccc1C(=O)Nc1sc2c(c1C(=O)N1CCCCC1)CCC(C)C2 (stereo not given),i,nt,-6%,18µM*,nt,i
Cc1ccc(Cl)cc1N1CCN(C(=O)c2cnn(C(C)(C)C)c2C2CCN(C(=O)OC(C)(C)C)CC2)CC1,i,nt,1%,5%,nt,i
CCN(C(=O)COc1ccc2ccc(=O)oc2c1)C1CCCCC1,nt,-1%,25µM*,?,9%,i
O=C1OC(Nc2ccc(F)cc2F)c2ccccc21 (stereo not given),i,0%,0%,-4%,-5%,i
Nc1c(S(=O)(=O)c2ccccc2)c2nc3ccccc3nc2n1/N=C/c1ccco1,i,0%,11µM*,5%,9%,i
CNc1nc(-c2ccccc2)[n+](-c2ccc(C)cc2)s1,i,3%,1%,14µM*,-9%,i
CCOC(=O)c1[nH]c2ccc(OC)cc2c1NC(=O)CCN1CCc2ccccc2C1,i,-5%,28µM*,10%,2%,i
Clc1ccc(CSc2nnc(-c3ccncc3)o2)c(Cl)c1,i,0%,-5%,2.8µM*,nt,i
Cc1ccc2nc(N3CCN(C(=O)C4COc5ccccc5O4)CC3)sc2c1 (stereo not given),i,nt,-1%,20µM*,nt,i
CCCCCOc1c(Cl)cc(C(=O)N(Cc2ccc(C)o2)C2CCS(=O)(=O)C2)cc1Cl (stereo not given),35µM*,nt,0%,5%,nt,i
CCCCOc1ccc(NC(=O)CSc2ccc(C(=O)O)cn2)cc1,i,nt,0%,23%,nt,i
COc1ccc([C@H]2CC(=O)C=C(c3ccc(SC)cc3)C2)cc1OC,i,-2%,-4%,0%,1%,i
CCOc1nc(-c2ccccc2)c2cc(C)ccc2n1,i,1%,4%,22%,15%,i
CC(C)N(C(=O)c1ccccc1-c1ccccc1)C(C)C,i,-1%,0%,-3%,20µM*,i
CC(C)c1cccc(-c2csc(C(O)c3ccc(F)cc3)n2)c1 (stereo not given),i,nt,1%,-82%,-17%,i
Cc1cccc(NC(=O)C2(C)Cc3ccccc3C(=O)O2)c1 (stereo not given),i,nt,1%,22%,?,i
CNC(=O)c1c(C)[nH]c(=S)c(C#N)c1-c1ccco1,i,-3%,-3%,14%,7%,i
CC(C)CCN1C(=O)c2ccc(C(=O)NCc3ccccn3)cc2C1=O,i,0%,32µM*,0%,2%,i
CCOC(=O)c1cccc(NC(=O)CSc2ncc3c(n2)-c2ccccc2N(C)S3(=O)=O)c1,i,nt,-6%,20%,nt,i
COc1ccc(C2N(c3ccc(Cl)cc3)N=C(C(C)=O)N(C)N2C(C)=O)cc1 (stereo not given),i,-2%,nt,22µM*,2%,i
O=C(c1ccccc1)n1nc(-c2ccco2)nc1NCc1ccccc1Cl,i,nt,-6%,6%,nt,i
CCC(=O)Nc1sc2c(c1C(=O)Nc1ccc(Br)cc1)CCCCC2,i,nt,-13%,2%,nt,i
Cn1c(=O)c2cc(C(=O)Nc3cccc(C#N)c3)sc2c2ccccc21,i,nt,1%,23%,nt,i
CCc1sc(-c2cc3cccc(OC)c3oc2=O)nc1-c1ccccc1,nt,nt,14µM*,nt,1%,nt
